Compounds without any hit were thinned out: in the full panel of roughly 83,000, 20% have a hit.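 Values shown are percent growth following 48 h exposure of cells in 96-well plates to a single concentration of compound; below 10 was considered active.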 Activity calls are given as the source filed them.
Test system: MDA-MB-435 melanoma
Test: NCI-60 one-dose screen, 48 h (100 = growth as untreated, 0 = no growth, -100 = all killed)
Details: 10 µM unless noted

Compound | growth
CNC(=O)c1cc(Oc2ccc3nc(NC(=O)Nc4ccc(F)cc4F)sc3c2)ccn1 | 62.5% (inactive)
CCOC(=O)c1c2c(n3ccc(NC(=O)CCN4CCCC4)cc13)C(=O)c1ncccc1C2=O | -68.5% (active)
CNC(=O)c1cc(Oc2ccc3nc(NC(=O)c4cc(C(F)(F)F)cc(C(F)(F)F)c4)sc3c2)ccn1 | 12.1% (inactive)
CC(=O)CC(=O)c1ccccc1.[Cu+2] | 105% (inactive)
O=c1c2cccc3c(N4CCOCC4)ccc(c32)c2nc3ccccc3n12 | 104% (inactive)
CN(C)C(=O)OCc1ccc2c(Cl)cc(Cl)c(O)c2n1 | 31.2% (inactive)
COc1ccc(-c2ccc(-c3ccc(C(=N)N)nc3)s2)cc1 | -95.8% (active)
CN1CCN(c2ccc(Nc3ncc4[nH]c(=O)n(Cc5ccccc5N)c4n3)cc2)CC1 | 104% (inactive)
NC(=N\N=C/c1ccc(Cl)cc1Cl)/C(N)=N\N=C/c1ccc(Cl)cc1Cl | 82.6% (inactive)
C=C1C(=O)O[C@H]2[C@H]1CC/C(COC(=O)NCc1ccc(Cn3c(=O)sn(CCCC)c3=O)cc1)=C\CC[C@@]1(C)O[C@@H]21 | 40.8% (inactive)
FC(F)(F)c1cccc(-c2nnn(Cc3cc(-c4cccc(Cl)c4)no3)n2)c1 | 105% (inactive)
O=C(c1ccc(F)cc1)C1CCN(CCn2c(=O)[nH]c3ccccc3c2=O)CC1 | 104% (inactive)
Cc1ccc(C2(C)NC(=O)N(CC(=O)Nc3cccc(C)c3)C2=O)cc1 (stereo not given) | 108% (inactive)
COc1ccc(C(=O)C2OC3=C(C(=O)CC(C)(C)C3)C2c2cccc(Oc3ccccc3)c2)cc1 (stereo not given) | 90.8% (inactive)
CC1(C)C2=C(C(=O)N1Cc1ccccc1)C(c1ccco1)N(C(=O)C1CCC1)CCN2 (stereo not given) | 101% (inactive)
COc1ccc(Nc2nccc(Nc3ccc4[nH]ncc4c3)n2)cc1 | 34.9% (inactive)
Cc1nn(-c2ccccc2)c(Oc2ccccc2)c1/C=N/NC(=O)Cn1c(=O)sc2ccccc21 | 54.3% (inactive)
CCN1C(=O)N(CC)C2C1NC(=S)N2/N=C/C=C/c1cccs1 (stereo not given) | -26.9% (active)

Compound | growth
O=C(Nc1ncc(Cc2ccc(Cl)cc2)s1)c1ccc2c(c1)OCCO2 | 5.85% (active)
C#Cc1ccc(NC(=O)Cc2ccc(/C=C/C(=O)c3nccn3C)cc2)cc1 | 83.6% (inactive)
CN(C)CCOc1nc2c3cc([N+](=O)[O-])ccc3nn2c2ccccc12 | 82.4% (inactive)
CCN(CC)CCCC(Nc1c2ccc(Cl)cc2nc2ccc(OC)cc12)c1ccncc1 (stereo not given) | 93% (inactive)
CCOC(=O)c1cnc2sc(-c3ccc(OC)cc3)nc2c1Cl | 87.7% (inactive)
COc1ccc2c(O)cc3c(c2c1)[C@H](CCl)CN3C(=O)c1cc2cc(NC(=O)CCN3CCOCC3)ccc2[se]1 | -67.5% (active)
Oc1ccc(Cc2ccc(O)c3ncccc23)c2cccnc12 | 12.6% (inactive)
CO[C@]12C=C/C(=C(/C(=O)OCc3cccnc3)C(=O)CCCCCCCC[C@]3(OC)C=C/C(=C(/C(=O)OCc4cccnc4)C(=O)CCCCCCCC1)O3)O2 | -42.4% (active)
CC(C)=CCC[C@](C)(O)C1CC[C@]2(C)[C@@H]1CC[C@@H]1[C@@]3(C)CC/C(=N\OCCC#N)C(C)(C)[C@@H]3CC[C@]12C (stereo not given in full) | 87.7% (inactive)
Cn1cc(-c2ccc3c(Nc4cccc(NC(=O)Nc5cccc(F)c5)c4)ncnc3c2)cn1 | 57.8% (inactive)
O=c1oc2ccccc2cc1-c1nn(-c2ccccc2)cc1/C=N/Nc1nc(-c2ccccc2)c(N=Nc2ccccc2)s1 | -27.8% (active)
CCCNNC(=O)c1ccc(CNC(=O)/C=C/c2ccccc2)cc1 | 31.8% [2.5 µM] (inactive)
C=C(CNCCO)[C@@H]1CC[C@]2(CO)CC[C@]3(C)[C@H](CC[C@@H]4[C@@]5(C)CCC(NCCO)C(C)(C)[C@@H]5CC[C@]43C)[C@@H]12 (stereo not given in full) | 70.2% (inactive)
COc1cccc(-c2cc(-c3ccc(Nc4nc(Nc5ccc(Cl)cc5)nc(Nc5ccc(Cl)cc5)n4)cc3)nc(N)c2C#N)c1 | -5.12% (active)
CC(C)C(=O)Nc1ncc(C(=O)NCCN(Cc2ccccc2)C(=O)c2ccc(S(=O)(=O)Nc3ccccc3)cc2)s1 | 98.1% (inactive)
CN1CCN(Cc2ccc(NC(=O)c3cncc(C#Cc4cnc(N)c5ccc(C#N)cc45)c3)cc2C(F)(F)F)CC1 | -74.3% (active)
COc1ccc2c(c1)c(-c1nc(-c3cn(C)c4ccncc34)cs1)cn2C | -90% (active)

Reference: PubChem BioAssay (NCI)
